# JMJD2A Tudor inh: JMJD2A Tudor domain (human) inhibition | O75164 | AlphaScreen JMJD2A-Tudor / H3K4me3 peptide binding | Potency, µM (series often up to 114 µM), inactives show top-dose activity change, negative = inhibition, hits mostly inhibitors | 390,000 compounds, 4.4% hits; further: on the % scale 0 is the no-effect control and ±100 the full control effect; nearly all actives have a fitted effect of over 50% in size
# HP1b chromo inh: HP1-beta chromodomain-methylated histone interaction inhibition. P83916. AlphaScreen HP1-beta / biotin-H3K9me3 peptide binding. Potency, µM (titrated, usually from 114 µM), without a hit: at the highest dose activity change, negative = inhibition, hits mostly inhibitors. 390,000 compounds, 0.56% hits. AID 540317; further: nearly all actives have a fitted effect of over 70% in size
#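 AlphaScreen: HP1-beta (50 nM) preformed 30 min with biotin-H3(1-18)K9me3 peptide (50 nM) in PBS pH 7.4, 0.01% Tween-20. Compound added for 30 min at RT, then streptavidin donor/nickel chelate acceptor beads (10 ug/mL) for 30 min.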
# BAZ2B inh: inhibitors of human BAZ2B bromodomain. Q9UIF8. AlphaScreen BAZ2B-H3K14Ac peptide displacement. Potency, µM (doses to about 114 µM), for the others: top-dose activity change, negative = inhibition, actives largely listed as inhibitors. 360,000 compounds, 4.4% hits. AID 504333; further: on the % scale 0 is the no-effect control and ±100 the full control effect; nearly all actives have a fitted effect of over 60% in size
#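 Compounds, titrated to a top concentration of 110 uM, were incubated 30 min at room temperature with preformed BAZ2B/acetyl-K14 H3 peptide complex (50 nM each). Proximity signal was measured by AlphaScreen after 20 min with beads.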
# G9a inh: G9a (human) methyltransferase inhibition | Potency, µM (top dose mostly 102 µM), for inactives: top-dose activity, negative = inhibition, most hits filed as inhibitors | AID 504332 | Q96KQ7 | 350,000 compounds, 8.8% hits | G9a H3K9 monomethylation, AlphaScreen, 2 h; further: on the % scale 0 is the no-effect control and ±100 the full control effect; nearly all actives have a fitted effect of over 75% in size
#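 Quantitative HTS format: methyltransferase activity on a biotin-tagged H3K9 peptide is measured by AlphaScreen, using a rabbit anti-monomethyl-H3K9 antibody with streptavidin donor and anti-IgG acceptor beads. Final levels are 20 nM enzyme, 500 nM peptide, 20 uM SAM; 2 h RT.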
# Sfp PPTase inh: Sfp phosphopantetheinyl transferase inhibition. Q9F4F7. Biochemical Sfp PPTase activity, qHTS. Potency, µM, without a hit: largest response in the series, negative = inhibition, usual class: inhibitors. 310,000 compounds, 3.5% hits. AID 1490;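 further: the enzyme is Sfp with the accession as filed and its product quenches rhodamine fluorescence; 0% = enzyme reaction without inhibitor and -100% = no enzyme wells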
#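 Sfp 15 nM + cpd, 15 min RT; start w/ rhodamine-CoA 5 uM, BHQ-2-YbbR 12.5 uM (final); 50 mM Hepes pH 7.6, 10 mM MgCl2, 0.01% NP-40, 0.01% BSA; read 525/598 nm at 0 and 30 min.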
# L3MBTL1 inh: blocks human L3MBTL1; Q9Y468; Potency, µM (doses to about 57.1 µM), inactives show top-dose activity, negative = inhibition, usual class: inhibitors; AlphaScreen L3MBTL1–H3K9me1 peptide binding; 230,000 compounds, 0.66% hits; further: on the % scale 0 is the no-effect control and ±100 the full control effect; nearly all actives have a fitted effect of over 60% in size
#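 Displacement of a biotinylated histone H3(1-15) peptide monomethylated at Lys9 (75 nM) from L3MBTL1 (50 nM) was measured by AlphaScreen after a 30 min room-temperature compound incubation; cefsulodin titration served as intraplate control.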
# * marks the source's active call; other numbers are inactive results; ? = inconclusive; · = no result given; ! = not active in a repeat; [ ] = dose if it differs, or a comment. Only some compounds are listed: those with a hit (about 12% of all), similar ones and a draw of the others. The call rests on the fitted dose curve; in most records, active means well fitted curve in the direction sought with a large enough effect; inconclusive means small, poorly fitted or top-dose-only effect, or another doubt; inactive means no such curve, though single readings can be large; an effect the other way counts as inactive or inconclusive. Potency means the concentration at half of the fitted maximal effect.
SMILES,JMJD2A Tudor inh,HP1b chromo inh,BAZ2B inh,G9a inh,Sfp PPTase inh,L3MBTL1 inh
CN1CCN(CC#CCOc2ccc(Cl)cc2)CC1,7.9µM*,?,40µM*,11µM*,?,-6%
C[C@]12CC[C@@H]3c4ccc(OC(=O)N(CCCl)CCCl)cc4CC[C@H]3[C@@H]1CC[C@@H]2O,·,·,·,?,0%,·
CC[C@]12C=CCN3CCC4(c5cc(Br)c(OC)cc5N(C)C4[C@@](O)(C(=O)OC)[C@@H]1OC(C)=O)C32 (stereo partly specified),-25%,14%,-14%,35µM*,-19%,14%
CC(N)[C@H](O)c1ccc(O)c(O)c1 (stereo partly specified),14µM*,·,·,14µM*,·,·
CCOP(=O)(c1ccccc1)C(O)c1ccc(F)cc1 (stereo unspecified),5%,28%,6%,0.63µM*,22%,7%
O=C(CNC(=O)c1ccc(Br)cc1)NCC(=O)OCC(=O)c1ccc([N+](=O)[O-])cc1,-17%,35%,-13%,?,-30%,5%
O=C(Nc1ccc(Cl)cc1)O/N=C(\c1ccccc1)c1ccccn1,10µM*,23%,14µM*,?,40µM*,-6%
Fc1ccc(C(OCCN2CCN(CCCc3ccccc3)CC2)c2ccc(F)cc2)cc1,50µM*,-21%,·,?,12%,·
Cc1cc(C)c(C(=O)CN2CCOCC2)c(C)c1,?,64%,-7%,3.2µM*,3%,1%
NC(N)=N/N=C/c1ccc(N(c2ccccc2)c2ccccc2)cc1,?,20%,-20%,-6%[2.33 µM],40µM*,·
NCCNCCNCCNCCN,·,·,·,56%[59 µM],28%,·
COc1ccc(/C=C/C(=O)c2c(O)n(CCC3=CCCCC3)c(=O)[nH]c2=O)cc1OC,-6%[11.4 µM],89%,-11%,-2%[12.7 µM],3%,·
Cn1c(=O)oc2cc(S(=O)(=O)N3CCCC(C(=O)N4CCN(c5cccc(Cl)c5)CC4)C3)ccc21 (stereo unspecified),-15%,27%,-12%,?,·,·
CN1CC[C@@]2(C)c3cc(OC(=O)Nc4ccccc4)ccc3N(C)[C@@H]12,·,·,·,16µM*,14%,·
COCCCNC(=O)c1c(N)n(Cc2ccco2)c2nc3ccccc3nc12,42%,83%,-6%,1%[12.7 µM],13µM*,26%
CC(C)c1ccc(-n2c(O)c(/C=N/NC(=O)c3ccncc3)c(=O)[nH]c2=O)cc1,?,31%,?,18µM*,6%,-1%
COc1ccc2[nH]cc(CCN)c2c1,50µM*,-31%,?,9%[59 µM],-4%,-7%
CC(C)(Cl)[N+](=O)[O-],-21%,50%,-6%,-8%[0.501 µM],·,2%
Cc1cc(OCC(=O)N[C@H](C(=O)O)c2ccccc2)c2c3c(c(=O)oc2c1)CCC3,?,-6%,-3%,79µM*,27%,4%
O=C1Nc2cc(C(=O)N3CCC4(CC3)OCCO4)ccc2NC1CSCc1cccc(F)c1 (stereo unspecified),·,·,-22%,7.1µM*,50µM*,·
O=c1[nH]sc2cc(F)ccc12,22µM*,?,45µM*,1.6µM*,3.2µM*,·
COc1ccc(-c2cc(C(=O)N3CCN(c4ccccc4OC)CC3)c3cc(C(C)C)ccc3n2)cc1,-25%,20%,?,-8%[59 µM],·,·
O=C(O)/C=C\CO,·,·,·,·,16%,·
CN(CC(=O)O)C(=O)[C@H](Cc1ccccc1)NC(=O)[C@@H](CCCN=C(N)N)NC(=O)[C@@H](N)Cc1ccc(O)cc1,·,·,·,·,8%,·
O=C(Nc1ccc2oc(-c3cccnc3)nc2c1)c1ccc(-c2cccc(Cl)c2)o1,79µM*,?,56µM*,?,·,·
SMILES,JMJD2A Tudor inh,HP1b chromo inh,BAZ2B inh,G9a inh,Sfp PPTase inh,L3MBTL1 inh
CCc1n[nH]c(CCN)n1,?,10%,-13%,56µM*,-16%,10%
O=C(CNC(=O)OCc1ccccc1)Nc1ccc(Br)cc1C(=O)c1ccccc1Cl,-4%,7%,10%,10%,28µM*,1%
N#Cc1c(Cl)cccc1Cl,·,·,·,·,15%,·
Cc1cc(N(CCCl)CCCl)ccc1/C=N/N=C(\N)c1cnccn1,14µM*,?,·,·,·,·
CCCCC/C=C\C/C=C\C/C=C\C/C=C\CCCC(=O)NCCc1ccc(O)c(O)c1,·,·,·,11µM*,45µM*!,·
CCOC(=O)c1ccc(N2C(=O)CC(N3CCC(O)(c4ccc(Br)cc4)CC3)C2=O)cc1 (stereo unspecified),-4%,48%,28%,50µM*,6%,·
CC[N+]12CCC(CC1)C(=C(c1ccccc1)c1ccccc1)C2,-12%,44%,24%,46%[59 µM],-10%,39%
CON(C)C(=O)Nc1ccc(Cl)cc1,-9%,14%,5%,-43%[59 µM],-7%,0%
CCCCn1c(O)c(C=NC2CCCCC2N)c(=O)[nH]c1=O (stereo unspecified),-23%,42%,?,4µM*,8%,·
O=C1NC(=O)N(c2ccccc2)C(=O)/C1=C\C=C\c1ccccc1,-8%,?,-5%,·,16µM*,?
NCCc1c[nH]c2ccc(C(N)=O)cc12,0%,39%,0%,35µM*!,21%,2%
CCOc1ccccc1CN1CCN(S(=O)(=O)CC)CC1,5.6µM*,?,50µM*,13µM*,-27%,-2%
N#Cc1ccc(CN2CC3(CCNCC3)C2)cc1,·,·,·,-4%[12.7 µM],-19%,·
Cc1cc(C(=O)OCC(=O)NC(=O)c2cccn2C)c2ccccc2n1,11%,13%,18%,?,-6%,-13%
CCc1ccc(NC(=O)CN2C(=O)C3(SCC(=O)N3c3ccc(F)c(F)c3)c3ccccc32)cc1 (stereo unspecified),-31%,16%,4%[57.1 µM],?,·,·
Nc1nc2ccc(Cl)cc2c2nc(-c3ccco3)nn12,·,·,-4%,2.5µM*!,-20%,·
Clc1ccc([C@H](Cn2ccnc2)OCc2csc3c(Cl)cccc23)c(Cl)c1,·,·,·,-26%[21.5 µM],-8%,·
COc1ccc(OCC(=O)N2CCN(CCc3ccncc3)CC2)cc1,-5%,42%,-16%,-11%[59 µM],·,·
COc1ccc(C(O)P(=O)(OCC(C)C)c2ccc(N(C)C)cc2)c(OC)c1 (stereo unspecified),-16%,18%,-17%,?,3%,·
CC(=O)c1ccc2c(c1)C1C(Cl)C(Sc3ccccc3[N+](=O)[O-])CC1C(c1ccccc1)N2 (stereo unspecified),45µM*,-23%,45µM*,10µM*,-25%,-13%
COc1cc2c(cc1OC)[C@@]13CCN4CC5=CCOC6CC(=O)N2C1[C@H]6[C@@H]5C[C@@H]43 (stereo partly specified),·,·,·,-2%[2.33 µM],18%,·
C/C=C(/C)C(=O)OC1CC[C@]2(C)C3CCC4[C@]5(O)CC(O)[C@]6(O)C(CN7CC(C)CCC7[C@]6(C)O)[C@]5(O)C[C@@]42O[C@]13O (stereo partly specified),·,·,·,·,2%,·
CCC(C)(C)O,·,·,·,·,5%,·
O=C1C2CCCN2C(c2cccnc2)N1c1cccc(Cl)c1 (stereo unspecified),-1%,25%,6%,-1%,13%,·

# Compound activity as filed in PubChem BioAssay.
